Bioassay records (PubChem BioAssay)
PG9 Ab binder – PG9 antibody binding by small molecule. 0.43% of 360,000 active. inhibition, % at 6.7 µM. TR-FRET gp120-PG9 antibody binding; in the data active means inhibition above about 8.5%
AI-2 QS mod – modulators of Vibrio harveyi AI-2 quorum sensing system; Vibrio harveyi JMH597 AI-2 luminescence/OD600 ratio, 9 h; active compounds read low; strain lacks LuxN and CqsS sensors; 0 = neutral-control median; activity change, % at 7.5 µM; 0.4% of 300,000 active; AID 2094; in the data active means activity change below about -75%, passing the limit was not always enough;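 further: luminescence divided by OD600 gain over 9 h not by final OD600 alone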
HSF1 inhib – HSF1 inhibition; NIH3T3-HGL HSE-luciferase, MG132-induced, luminescence 8 h; active compounds read low; activity change, negative = inhibition, % at 7.5 µM (by protocol); 0.77% of 300,000 active;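 active means more than half of replicate wells show activity change below -50%, luminescence cut by over half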;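 further: luciferase reports HSF-1 transcriptional activity via heat shock element; 0% = median of DMSO wells and -100% = zero luminescence signal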
SMARCA2 activ – activators of SMARCA2 function; 1% of 370,000 active; activation, % at 9.1 µM; MG213 cells, MMTV-luciferase reporter, dexamethasone, overnight; AID 652017; in the data active means activation above about 7.8%;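 further: 0% = vehicle wells and 100% = reference activator wells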
HSP90 refold inh – inhibitors of HSP90 luciferase refolding in rabbit reticulocyte lysate | 0.91% of 290,000 active | luciferase refolding luminescence, 3 h | inhibition, % at 5.6 µM | AID 1789;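 active means inhibition above the screen-wide mean plus 3 SD, computed separately per campaign, cut at about 16% in these data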;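 further: 0% = DMSO wells and 100% = 60 µM geldanamycin wells; inhibitors lower the luminescence because luciferase stays unfolded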
FXN GAA850 act – increases GAA850 frataxin promoter reporter activity; AID 540364; activation, % at 6 µM; 0.56% of 360,000 active; HEK293 lucGAA850 FXN promoter luciferase reporter, 24 h; percent of 10 µM SAHA response;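 active means activation above the average of all compounds screened plus 3 SD, cutoff fixed separately per campaign, cut at about 7.5% in these data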;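 further: 0% = DMSO wells and 100% = 10 µM SAHA wells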
SMARCA2 conf – confirmation of SMARCA2 (BRM) function activators | shares compounds with SMARCA2 activ | 30% of 3,500 active | activation, % at 9.1 µM | AID 652260 | MG213 cells, MMTV-luciferase with dexamethasone, luminescence, overnight; MG213 cells expressing E1A, Rb sequestered; DMSO wells 0%, reference activator 100%;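 active means activation above its plate's cutoff, the mean activation of tested wells plus 3 SD, cut at about 7.9% in these data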
VP16 Luc act – GAL4-VP16 reporter activation counter-screen; 41% of 3,500 active; HEK293 GAL4-VP16 pG5luc reporter, luciferase luminescence; scaled: DMSO wells 0%, SAHA wells 100%; activation, % at 9.1 µM; shares compounds with SMARCA2 activ;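 active means activation above the solvent-only control well mean plus 3 SD, averaged across control plates, cut at about 5.2% in these data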
* = called active by the depositor; x = no result shown. This is a sample that favours compounds with a hit; in the whole collection about 3.4% have one here.

SMILES	PG9 Ab binder	AI-2 QS mod	HSF1 inhib	SMARCA2 activ	HSP90 refold inh	FXN GAA850 act	SMARCA2 conf	VP16 Luc act
COC(=O)CCCCCCCCC(=O)Nc1nc2ccccc2s1	-1	6	2	-7	2	1	x	x
O=C(NC1CC1)C1CCN(c2ncccn2)CC1	-1	14	5	9.2*	-2	3	-1	0
CCCCCCCCN1C(=O)[C@@H](CC(=O)N2CCCCC2)C[C@@]2(C(=O)OC)C1=C[C@H](C1CCCC1)O[C@@H]2C	-1	x	x	-4	x	x	x	x
COc1ccc(CN=CC2=C(O)CNC2=O)cc1	-2	4	-1	2	-2	0	x	x
COc1ccccc1-n1cc(-c2ccccc2)c2c(=S)nc[nH]c21	1	-5	-9	8.4*	5	6	1	1
COc1ccc(COC(=O)c2nc3nc(C)cc(C)n3n2)cc1F	-2	5	-3	8.2*	-2	0	-2	0
Cc1occc1C(=O)NNC(=O)c1ccccc1C(=O)O	0	20	21	12*	1	6	5	5
Cc1cc(Oc2cccnc2)ccc1NC(=O)CCc1c[nH]c2ccccc12	-1	x	x	-3	x	x	x	x
CC(C)Cc1cc(C(=O)NCc2cccs2)no1	2	18	17	13*	-2	3	7	14*
CCOC(=O)c1csc(NC(=O)c2ccccc2)n1	-1	6	26	1	-1	1	x	x
CN(C)S(=O)(=O)c1ccc(C(=O)NCCOc2ccccc2)cc1	3	18	27	2	3	5	x	x
COC(=O)CNc1c(-c2ccccc2)nc2ccc(Br)cn12	-4	7	17	14*	3	2	11*	6.8*
O=C(C1CCC1)N1CCc2cc(S(=O)(=O)N3CCN(c4ccccc4F)CC3)ccc21	x	x	x	0	x	x	x	x
C/C(=N\NC(=O)c1ccc(O)cc1O)c1cccnc1	-4	12	1	10*	-2	1	3	3
CCCN1CCCCC(NC(=O)c2ccc(F)c(F)c2)C1=O (configuration not stated)	-2	x	x	-1	x	x	x	x
CCOC(=O)C1=CCN(S(=O)(=O)c2ccc([N+](=O)[O-])cc2)C1c1ccc(C)cc1 (configuration not stated)	-3	x	x	0	x	x	x	x
COc1cc(/C=N/Nc2ccccc2)ccc1OC(=O)c1cccs1	-1	x	x	9.7*	-2	x	3	3
COc1ccc(C(=O)NC2CC2)cc1OC1CCN(Cc2cc(C)c(C)cc2C)CC1	-2	40	-8	9.1*	-1	1	-1	2
NC(=O)c1cccnc1Nc1cccc([N+](=O)[O-])c1	0	33	24	13*	0	3	7.8*	8.6*
Nc1nc(CN2CCN(Cc3ccccc3)CC2)nc(Nc2ccc3c(c2)OCCO3)n1	0	11	14	9.2*	-2	-2	26*	1
Cn1cc(CCOCc2ccccn2)c2ccccc21	-1	x	x	2	x	x	x	x
O=C(/C=C/c1ccco1)N1CCN(c2ncccn2)CC1	-3	29	0	8.8*	-5	4	6	6.5*
COc1cc(OC)cc(C(=O)OCC(=O)c2cc(C)n(CC3CCCO3)c2C)c1 (configuration not stated)	-1	x	x	-1	x	2	x	x
CCOC(=O)CNC(=O)CSc1ncnc2c1cnn2-c1ccccc1	-2	37	-5	0	2	-2	x	x
Cc1nc(-c2ccccc2)sc1-c1ccn[nH]1	0	22	12	12*	7	5	14*	13*
CCn1cnc2sc(C(=O)Oc3cccc(C)c3)c(C)c2c1=O	1	15	7	11*	1	3	7	4
